In the library only some 2.5% were active in any assay of this set; here they are far more common.
MEKK3 PB1 HTS = modulators of MEKK3-MEK5 PB1 binding, primary screen, biochemical, wildtype MEKK3, multiplex bead flow cytometry, Alexa488-MEK5; bead-based flow cytometry, Alexa488-MEK5 binding to MEKK3; actives lie on both sides; 0 = blocked by unlabeled MEK5, 100 = vehicle; AID 1529, 2009; 290,000 compounds, 1.4% hits; binding response (% of control), % at 10 µM;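 active = binding response more than 3 SD above or below the average of its plate-row segment, actives on both sides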;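 also: Alexa488 bead fluorescence after subtracting the streptavidin-only scavenger bead signal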
MEKK2wt PB1 HTS = modulators of MEK5 binding to wildtype MEKK2, primary screen, biochemical, multiplex bead flow cytometry, Alexa488-MEK5. AID 1531, 2009. Mitogen-activated protein kinase kinase kinase 2 (Homo sapiens), Q9Y2U5. binding response (% of control), % at 10 µM. 290,000 compounds, 1.1% hits. Alexa488-MEK5 binding to MEKK2 WT; actives lie on both sides; in the data active = binding response below about 67% or above about 130%
MEKK2mut PB1 HTS = MEK5 binding signal on mutant MEKK2 PB1, primary screen, biochemical, multiplex bead flow cytometry, Alexa488-MEK5; Alexa488-MEK5 binding to MEKK2 mutant; 290,000 compounds, 0.35% hits; percent response, % at 10 µM; in the data active = percent response above about 24%, passing the limit was not always enough
GRK2 inh = compounds blocking aptamer binding on GRK2 – biochemical, human GRK2, bead flow cytometry, HTS, primary screen; inhibition of aptamer binding, % at 10 µM; 330,000 compounds, 0.59% hits; FAM-aptamer displacement from GRK2;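 active = inhibition of aptamer binding above 40%, roughly 3 SD of noise, on plates passing a quality check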;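 also: median bead fluorescence of bound FAM aptamer so fluorescent compounds give negative values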
Target sequence (P25098 whole entry, looked up): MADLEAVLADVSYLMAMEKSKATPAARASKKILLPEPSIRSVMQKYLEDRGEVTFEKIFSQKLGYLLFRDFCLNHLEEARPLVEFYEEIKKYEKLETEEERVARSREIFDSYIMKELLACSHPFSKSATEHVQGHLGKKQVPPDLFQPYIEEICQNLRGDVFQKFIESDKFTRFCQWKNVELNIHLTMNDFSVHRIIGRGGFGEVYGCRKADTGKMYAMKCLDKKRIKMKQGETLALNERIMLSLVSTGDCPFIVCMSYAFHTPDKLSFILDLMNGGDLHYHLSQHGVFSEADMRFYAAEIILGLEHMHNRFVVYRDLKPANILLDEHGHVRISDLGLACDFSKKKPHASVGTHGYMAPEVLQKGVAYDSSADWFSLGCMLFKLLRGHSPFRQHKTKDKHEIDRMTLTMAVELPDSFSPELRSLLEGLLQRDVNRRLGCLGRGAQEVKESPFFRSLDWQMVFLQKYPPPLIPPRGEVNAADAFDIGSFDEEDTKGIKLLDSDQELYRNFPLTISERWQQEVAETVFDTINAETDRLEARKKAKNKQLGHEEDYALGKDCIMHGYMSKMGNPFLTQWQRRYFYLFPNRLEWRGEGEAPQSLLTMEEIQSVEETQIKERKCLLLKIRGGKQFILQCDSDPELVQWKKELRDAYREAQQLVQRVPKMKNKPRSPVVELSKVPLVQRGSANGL
GRK2 inh confirm = GRK2 aptamer-displacing inhibitors, retest, confirmation, biochemical, cherry pick 1, bead flow cytometry; shares compounds with GRK2 inh; bead-bound GRK2, FAM-aptamer displacement; aptamer displacement, % at 10 µM; 2,000 compounds, 4% hits;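 active = aptamer displacement above 40%, near three times the noise of non-fluorescent compounds, on plates passing quality checks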;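 also: negative values mostly reflect intrinsic compound fluorescence rather than true enhancement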
Aptamer quench 1 = fluorescent aptamer quenching in GRK2 counter-screen dose response; fluorescence change (kMESF span), kMESF (no concentration beside the values); shares compounds with GRK2 inh; AID 504521; 110 tested, under 10 active; Fluorescent RNA aptamer beads, flow cytometry; active compounds read high;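 active = compounds whose bead fluorescence drops by more than 37 kMESF across the dose range, marking them as dye quenchers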
Aptamer quench SP = counter-screen for GRK2 aptamer inhibitors: fluorescent aptamer quenchers | shares compounds with GRK2 inh | Carboxyfluorescein RNA aptamer on beads, flow cytometry quenching; active compounds read low | fluorescence response (% of DMSO), % at 10 µM | 2,000 tested, under 10 active | AID 504580;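 active = compounds that quench the bead-bound fluorescent RNA probe, cutting fluorescence to under half of the solvent control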;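 also: counterscreen run without GRK2 so only probe quenching by compound is measured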
Numbers stand for hits; - = inactive; . = no result given.

SMILES	MEKK3 PB1 HTS	MEKK2wt PB1 HTS	MEKK2mut PB1 HTS	GRK2 inh	GRK2 inh confirm	Aptamer quench SP	others
Cc1cccc(C)c1NC(=O)CN1C(=O)CCSc2ccc(S(=O)(=O)N3CCCC3)cc21	-	-	-	42	-	-
O=[N+]([O-])c1cc(S(=O)(=O)N2CCCC2)ccc1NCCc1ccccc1	-	-	-	-	.	.
Cc1cccc(S(=O)(=O)Nc2cc(Cl)ccc2N2CCOCC2)c1	.	.	.	81.0	-	-
CCOC(=O)c1cc2c(C)n(-c3ccc(N(C)C)cc3)c(C)c2cc(C(=O)OCC)c1=O	-	-	-	69.0	-	-
COc1ccc(OC)c(/C=N/NC(=O)c2ccncc2)c1	-	-	-	57	-	-
O=C(COC(=O)Cn1ccc(=O)[nH]c1=O)Nc1ccc(F)cc1	.	.	.	-	.	.
COCCNC(=O)c1c[nH]c2ccc(S(=O)(=O)Nc3ccc(F)cc3F)cc2c1=O	-	-	-	91.0	-	-
CCOC(=O)c1c(C)[nH]c(C(=O)COC(=O)COc2ccc(OC)cc2)c1C	-	-	-	70	-	-
Cc1cnc(CNC(=O)C2CCC(=O)N(Cc3ccc(Cl)cc3)C2)[nH]1 (stereo not given)	-	-	-	-	.	.
O=C(COC(=O)Cc1cccs1)Nc1ccc(OC(F)(F)F)cc1	.	.	.	-	.	.
NS(=O)(=O)c1ccc(S(=O)(=O)N(CCc2ccccc2)Cc2ccccn2)cc1	-	-	-	-	.	.
O=C(O)[C@H](Cc1ccccc1)NC(=O)N1CCN(c2ccc(F)cc2)CC1	-	-	-	93.0	-	-
Cc1cc(-c2cccnc2)c(C#N)c(SCC#N)n1	-	-	-	84	-	-
CC(C(=O)Nc1ccncc1)(c1ccccc1)c1ccccc1	-	-	-	-	.	.
NS(=O)(=O)c1cccc(C(=O)NC2CCSc3ccccc32)c1 (stereo not given)	-	-	-	-	.	.
CC(=O)COc1coc(CN2CCN(c3ccc(F)cc3)CC2)cc1=O	-	-	-	99.0	-	-
Cc1ccccc1-n1nc2c(c1NC(=O)/C=C\c1ccc3c(c1)OCO3)CSC2	-	-	-	-	.	.
CCOc1ccccc1NC(=O)COC(=O)C(Cc1ccccc1)NC(=O)c1ccco1 (stereo not given)	.	.	.	-	.	.
CN(C(=O)c1cccc(Nc2ccc(-c3ccc4c(c3)OCCO4)nn2)c1)C1CCCCC1	-	-	-	-	-	-
COc1ccc(Cl)cc1S(=O)(=O)N(C)CC(=O)N1CCOCC1	-	-	-	-	.	.
Cc1cccc(C(=O)O/N=C(\N)c2ccc(Cl)cc2)c1	-	-	-	-	-	-
CCCCOCCCNc1ncnc2c1[nH]c1ccccc12	-	-	-	53	-	-
CCNc1c2c3c(cccc3n(C)c1=O)C(=O)c1ccccc1-2	-	-	-	-	.	.
O=C(C[n+]1ccccc1)N/N=C/c1cccs1	-	-	-	-	.	.
CN(c1ccc([N+](=O)[O-])cc1C(N)=O)C1CCCCC1	-	-	-	-	.	.
SMILES	MEKK3 PB1 HTS	MEKK2wt PB1 HTS	MEKK2mut PB1 HTS	GRK2 inh	GRK2 inh confirm	Aptamer quench SP	others
COc1cc(C)c(NC(=O)c2cccc(S(=O)(=O)N3CCCC3)c2)cc1OC	.	.	.	-	.	.
CCc1nnc(NC(=O)c2cc(-c3ccco3)nc3ccccc23)s1	-	-	-	-	-	-
COCCn1c(SCC(=O)Nc2cc(C)cc(C)c2)nnc1C(C)C	-	-	-	-	.	.
O=C(CN1N=C(c2ccccc2)CCC1=O)NCc1ccccc1	-	-	-	-	.	.
COc1ccc(NC(=O)CSc2nnc(NC(=O)c3ccco3)s2)cc1OC	-	-	-	-	.	.
CC1(C)CC(=O)C2=C(C1)N(c1ccc(F)cc1)C(=O)C2(NC(=O)c1ccccc1F)C(F)(F)F (stereo not given)	-	-	-	-	.	.
COc1ccc(/C=N/n2cnc3c([nH]c4ccc(F)cc43)c2=O)cc1CN1CCCC1	-	-	-	-	.	.
CC(C)Cn1c(=O)c(C(=O)Nc2ccccc2S(N)(=O)=O)c(O)c2ccccc21	-	-	-	-	.	.
Cc1ccc2[nH]c(-c3ccccc3)c(CN3CCCC3)c(=O)c2c1	-	-	-	-	.	.
C=CCc1c(C)nc(N2CCSCC2)[nH]c1=O	-	-	-	-	.	.
Cc1nc(C(=O)NCc2ccccc2)sc1C1(C)CC(c2ccccc2)=NO1 (stereo not given)	-	-	-	-	-	-
CCC(C)(C)c1nnc(NC(=O)C2CC(=O)N(CCc3ccc(F)cc3)C2)s1 (stereo not given)	-	-	-	-	.	.
O=C(NCC(c1ccco1)N1CCc2ccccc2C1)C(=O)Nc1ccccc1 (stereo not given)	.	.	.	-	.	.
Cn1c(=S)n(CCC(=O)O)c2ccccc21	-	-	-	-	-	-
COc1ccc(/C=C2\CCc3c2nc2ccccc2c3C(=O)O)cc1OC	-	-	-	-	-	-
S=C(NCC1CCCO1)NC1CC1 (stereo not given)	-	-	-	87	-	-
O=C(NC1CCN(C(=O)c2cccc([N+](=O)[O-])c2)CC1)c1ccccc1	-	-	-	98.0	-	-
C=C(C)C(=O)Nc1cccc(C2=NOC3(C2)C[C@@H](C(N)=O)N(C(=O)c2cc([N+](=O)[O-])cc([N+](=O)[O-])c2)C3)c1 (stereo not given in full)	-	-	-	79	57	-	Aptamer quench 1=-
O=C(COC(=O)c1cc2c(s1)CCCC2)Nc1ccc(Cl)cn1	-	-	-	-	.	.
CN(C)S(=O)(=O)c1ccc(NC(=O)CSc2nc3ccccc3n2-c2ccccc2)cc1	-	-	-	-	.	.
CCCc1c(C)[nH]c2ccc(NC(C)=O)cc2c1=O	-	-	-	74	-	-
O=C(c1cccc(S(=O)(=O)N2CCc3ccccc32)c1)N1CCN(c2ccccn2)CC1	-	-	-	-	-	-
Cc1ccc(C)c(S(=O)(=O)Nc2cc3c4c(c2)CC(=O)N4CCC3)c1	.	.	.	-	.	.
Cc1cccc(C(=O)NNC(=O)c2c(O)c3ccccc3n(C)c2=O)c1	-	-	-	-	.	.
Cc1cc(C)cc(C(=O)NCC(=O)OCC(=O)NCC(F)(F)F)c1	-	-	-	96.0	-	-
COC(=O)C1CCN(C(=O)Cn2nnc(-c3cccc(F)c3)n2)CC1	-	-	-	-	.	.
